Screen size: about 370,000 compounds; about 2,600 (0.7%) were called active. The full list was thinned out, with actives kept by preference. Values without a mark were called inactive.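 Rule for the calls: active = inhibition above a cutoff: mean of compounds within the control limits plus 3 SD of those (cut at about 17% in these data); inactive = the rest.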
Biological target: Sialate O-acetylesterase (Homo sapiens) (UniProt Q9HAT2)
Assay: human SIAE inhibitors, primary screen, biochemical, fluorescence polarization, FP-Rh probe, 1536-well HTS (AID 1053197);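 note: 0% = plate median of compound wells and 100% = probe without SIAE protein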
Settings: SIAE FP-Rh probe binding, at 9.66 µM, hits give high values

Sequence of Sialate O-acetylesterase (Homo sapiens) (Q9HAT2 whole entry, looked up): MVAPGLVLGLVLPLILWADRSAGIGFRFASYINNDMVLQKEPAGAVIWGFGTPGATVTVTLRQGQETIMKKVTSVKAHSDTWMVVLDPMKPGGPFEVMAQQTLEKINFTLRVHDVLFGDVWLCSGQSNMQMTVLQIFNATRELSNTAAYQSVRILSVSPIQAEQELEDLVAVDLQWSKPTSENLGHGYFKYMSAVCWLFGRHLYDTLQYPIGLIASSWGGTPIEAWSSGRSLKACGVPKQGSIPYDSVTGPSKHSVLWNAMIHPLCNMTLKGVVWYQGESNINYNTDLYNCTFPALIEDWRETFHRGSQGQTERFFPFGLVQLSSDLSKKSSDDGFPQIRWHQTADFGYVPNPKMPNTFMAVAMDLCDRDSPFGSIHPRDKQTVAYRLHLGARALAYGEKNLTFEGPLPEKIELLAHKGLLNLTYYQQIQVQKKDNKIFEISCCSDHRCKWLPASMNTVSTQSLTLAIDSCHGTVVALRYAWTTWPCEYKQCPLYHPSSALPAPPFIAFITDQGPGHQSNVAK

| SMILES | inhibition |
| --- | --- |
| CCOC(=O)/C(N=Nc1cc(C(=O)O)cc(C(=O)O)c1)=C(\O)CCl | 21.9% (active) |
| CCOC(=O)[C@]12CCCC3=C1N(CCC3)C(=O)[C@@H](CC(=O)N1CCSCC1)C2 | -3.23% |
| CC(C)c1cc(C(=O)N/N=C/c2ccoc2)c(O)c(C(C)C)c1 | -13.5% |
| O=C(NC1CCC1)c1ccc(C#Cc2cccc(F)c2)c[n+]1[O-] | -0.65% |
| O=S(=O)(c1ccc(Br)cc1)N1CCC(c2nc3ccccc3[nH]2)CC1 | -5.23% |
| COc1ccc2[nH]cc(CCN3C(=O)c4ccc(C(=O)O)cc4C3=O)c2c1 | 11.4% |
| CNC(=S)NNC(=O)c1ccc(N(C)C)cc1 | 10.3% |
| O=C(N/N=C/c1sc(N2CCCCC2)nc1-c1cccs1)c1cccnc1 | 19.6% (active) |
| O=C(NNc1c2ccccc2nc2ccccc12)c1cc2ccccc2cc1O | 49.5% (active) |
| CCCC[C@H](C(=O)N(CC)c1ccccc1)[C@@H](O)c1ccc2ccccc2c1 | -0.99% |
| O=C(CSc1nnc(COc2ccccc2)n1Cc1ccco1)c1ccc2ccccc2c1 | -7.8% |
| COC(=O)[C@]12C[C@H](CC(=O)N3CCN(C(=O)C4CC4)CC3)C(=O)N(CCC3=CCCCC3)C1=C[C@H](C(C)C)O[C@@H]2C1CC1 | 0.92% |
| Cc1cccc(NC(=O)C[C@H]2CC[C@H]3[C@@H](COc4ccc(NC(=O)Nc5ccccc5)cc4C(=O)N3C)O2)c1 | -1.56% |
| NNC(=O)c1oc2nc(-c3ccccc3)cc(-c3ccco3)c2c1N | 19.6% (active) |
| COc1ccc(-c2csc(Nc3ccc(O)cc3)n2)cc1 | 26.2% (active) |
| COCCNC(=O)Nc1ccc2nc(-c3ccco3)c(-c3ccco3)nc2c1 | 37.3% (active) |
| CC(C)(O)C#Cc1ccc(C(=O)N2CCC(C(N)=O)(N3CCCCC3)CC2)cc1 | 22.5% (active) |
| O=C(CC[C@H]1O[C@@H](n2ccc(=O)[nH]c2=O)[C@H](O)[C@@H]1O)N[C@H](Cc1ccccc1)C(=O)NCc1ccco1 | 1.02% |
| O=C(Nc1cccc(Cl)c1N1CCOCC1)c1cccnc1 | -7.61% |

| SMILES | inhibition |
| --- | --- |
| O=C(OC12CCCN(C1)/C(=C/c1ccccc1)C2)c1ccco1 (configuration not stated) | 0.28% |
| Cc1nc2ccc(C(=O)N3CCN(C(=O)C(C)(C)C)CC3)cc2n1C1CCCC1 | 1.16% |
| O=C(CCl)NC1CCCCN(Cc2cccc(C(F)(F)F)c2)C1=O (configuration not stated) | 1.33% |
| COc1ccc(CN2C(=O)N3Cc4cc(OC)ccc4C3CS2(=O)=O)cc1 (configuration not stated) | -3.42% |
| COc1ccc(-c2nnc(SCC(=O)c3ccc4c(c3)OCCO4)o2)cc1 | -8.81% |
| Cc1c(NS(=O)(=O)c2cccc(C(=O)Nc3ccc(SC(F)F)cc3)c2)c(=O)n(-c2ccccc2)n1C | -14% |
| CCOC(=O)N1CCN(C(=O)C[C@H]2C[C@@]3(C(=O)OC)C(=C[C@H](C(C)(C)C)O[C@@H]3C)N(Cc3ccc(Cl)cc3Cl)C2=O)CC1 | 4.46% |
| C=CCn1c(SCC(N)=O)nnc1-c1ccccc1OC | -7.56% |
| CCC(=O)c1c(CC)c2n3c1=CC[C@H]3CC(Br)C=2 (some centres not stated) | -1.56% |
| Nc1ncnc2c1ncn2[C@@H]1O[C@H](C(=O)N2CCSC2)[C@@H](O)[C@H]1O | 1.67% |
| COc1ccc(C(=O)CSc2nnc(-c3cnccn3)n2-c2ccc(C)cc2)cc1 | 4.14% |
| O=C1CC(c2ccccc2)=NN1c1ccc([N+](=O)[O-])cc1 | 19.8% (active) |
| Cc1cc2nc3c(=O)[nH]c(=O)nc-3n(C[C@H](O)[C@H](O)[C@H](O)CO)c2cc1C | 6.59% |
| N[C@@H](Cc1ccccc1)C(=O)N1CCC[C@@H]1C(=O)N1CCC2CCN(S(=O)(=O)c3ccccc3)CC21 (some centres not stated) | 1.02% |
| O=C(CSc1nnc(-c2ccccc2)n1Cc1ccco1)Nc1ccccc1-c1ccccc1 | -6.96% |
| COc1ccc2[nH]c(=S)cc(C)c2c1 | 23.9% (active) |
| O=C(c1cccc(C(F)(F)F)c1)N1CC[C@H]2[C@H](CCCN2Cc2cc(F)cc(F)c2)C1 | 1.24% |
| CCCCC[C@H](C)N1C[C@@H](COCc2ccccc2)Oc2cc(N3CCC[C@@H]3CO)ccc2S1(=O)=O | 2.79% |
| Cc1cccc(Cn2c(N3CCN(c4ccccc4)CC3)nc3c2c(=O)n(C)c(=O)n3C)c1 | -1.65% |

| SMILES | inhibition |
| --- | --- |
| O=C(Nc1cc(F)cc(F)c1)OC1CCC12CCC(c1ccccc1)CC2 (configuration not stated) | -17% |
| Oc1ccc(/C=C/c2c(F)cccc2F)c2cccnc12 | 9.1% |
| NC(=O)Cc1ccc2sc(-c3ccccc3)nc2c1 | 5.29% |
| C=CCN(C)CC#Cc1ccccc1 | 1.7% |
| COc1cccc(/C=N/Nc2cc(C)nc(-c3ccccc3O)n2)c1O | 18.5% (active) |
| CCn1c(SC)nc(O)c(C(c2ccc(OC)c(O)c2)c2c(O)nc(SC)n(CC)c2=O)c1=O | 26.7% (active) |
| O=C(NCc1cccs1)c1ccc2c(c1)ncn2C1CCCC1 | 6.82% |
| Cc1ccnc(NS(=O)(=O)c2ccc(NC(=O)c3ccc(S(=O)(=O)N(C)C)cc3)cc2)n1 | -1.59% |
| COc1ccccc1CCC(=O)NNC(=O)c1ccncc1 | -7.13% |
| COc1ccc(NC(=O)/C(N=Nc2cccc(S(=O)(=O)Nc3ccc(SC(F)F)cc3)c2)=C(\C)O)cc1 | 17.2% (active) |
| CCOc1cc(C(=O)O)ccc1OCCOc1ccccc1 | -4.46% |
| CCCC1CCC2(CCCN2CCOC(=O)NCc2ccccc2)CC1 (configuration not stated) | -1.37% |
| COC(=O)C[C@@H]1CC[C@H]2[C@@H](COc3ccc(NS(=O)(=O)CC(F)(F)F)cc3C(=O)N2C)O1 | 8.2% |
| C=CCN1C(=O)[C@H](CC(=O)N2CCN(C(=O)OCC)CC2)[C@@]2(C(=O)OCC)CCCC=C12 | 10.1% |
| Cc1ccc(OCc2nnc(SC/C=C/c3ccccc3)n2Cc2ccco2)cc1 | 4.07% |
| CC(CCN1CCC(C(O)(c2ccccc2)c2ccccc2)CC1)Oc1ccc(Cl)cc1 (configuration not stated) | -3.91% |
| Oc1ccc(N=Cc2sc3ccccc3c2Cl)cc1 | 22.5% (active) |
| C=CCN1C(=O)[C@@H](CC(=O)NCC2CCCCC2)[C@]2(C(=O)OC)CCCCC=C12 | 20.8% (active) |
| COc1ccc(/C=N/Nc2ncnc3sc4c(c23)CCCC4)cc1O | -1.15% |

From PubChem BioAssay AID1053197 (The Scripps Research Institute Molecular Screening Center, 2014)
